Most compounds without a hit are left out; they make up all but 11% or so of the library.
IL-1B inflam inh – qHTS for Inhibitors of Inflammasome Signaling: IL-1-beta AlphaLISA Primary Screen; activity change, % at 57.5 µM; THP-1 LPS/ATP IL-1B secretion, AlphaLISA, 16 h; hits give low values; actives 4.7% (n = 360,000); AID 743279, 2014; in the data active means activity change below about -50%; inconclusive means mostly about -30% to -49%; further: on the % scale 0 is the no-effect control and ±100 the full control effect
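Secreted IL-1B measured by AlphaLISA bead assay after 16 h compound exposure of THP-1 cells; compounds (final up to 57.5 uM) added 1 h before LPS (250 ng/mL) and ATP (1.25 mM) stimulation; lower signal means less secretion.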
VP16 counter – VP16 counterscreen qHTS for inhibitors of ROR gamma transcriptional activity; Drosophila S2 Gal4-VP16 UAS-luciferase, luminescence, 20 h; Potency, µM (series often up to 53.6 µM), for inactives: top-dose activity, negative = inhibition, usual class: inhibitors; actives 3.5% (n = 310,000); AID 2546, 2010;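 further: Gal4-VP16 expression switched on by copper sulfate through the metallothionein promoter; potency means the concentration at half of the fitted maximal effect; on the % scale 0 is the no-effect control and ±100 the full control effect; nearly all actives have a fitted effect of over 50% in size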
SW480 rerep – A quantitative high throughput screen for small molecules that induce DNA re-replication in SW480 colon adenocarcinoma cells. SW480 DNA re-replication, Hoechst DNA content imaging, 48 h. Potency, µM (highest dose often 46.1 µM), inactives show at the highest dose re-replication activation, most hits filed as activators. actives 1.8% (n = 340,000); further: potency means the concentration at half of the fitted maximal effect; % of control where 0% means no effect; nearly all actives have a fitted effect of over 55% in size
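First, 250 cells per well were seeded. Next, compound or vehicle (23 nL) was pinned in, plates sat 48 hr at 37 C. Finally Hoechst was added for 40 min before fluorescence scanning.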
MCF10A rereplic – A quantitative high throughput screen for small molecules that induce DNA re-replication in MCF 10a normal breast cells. MCF 10A DNA re-replication, Hoechst nuclear intensity, 48 h. Potency, µM (top dose mostly 46.1 µM), for the others: at the highest dose activity, positive = re-replication, actives largely listed as activators. actives 2.9% (n = 350,000); further: potency means the concentration at half of the fitted maximal effect; % of control where 0% means no effect; nearly all actives have a fitted effect of over 50% in size
RORg inh – qHTS for inhibitors of ROR gamma transcriptional activity | Drosophila S2 Gal4-RORgamma UAS-luciferase reporter, 20 h | Potency, µM (titrated, usually from 53.6 µM), without a hit: at the highest dose activity change, negative = inhibition, usual class: inhibitors | actives 5.4% (n = 310,000) | AID 2551, 2010; further: potency means the concentration at half of the fitted maximal effect; on the % scale 0 is the no-effect control and ±100 the full control effect; nearly all actives have a fitted effect of over 60% in size
Target sequence (P51450 whole entry, looked up, the tested form may be a part): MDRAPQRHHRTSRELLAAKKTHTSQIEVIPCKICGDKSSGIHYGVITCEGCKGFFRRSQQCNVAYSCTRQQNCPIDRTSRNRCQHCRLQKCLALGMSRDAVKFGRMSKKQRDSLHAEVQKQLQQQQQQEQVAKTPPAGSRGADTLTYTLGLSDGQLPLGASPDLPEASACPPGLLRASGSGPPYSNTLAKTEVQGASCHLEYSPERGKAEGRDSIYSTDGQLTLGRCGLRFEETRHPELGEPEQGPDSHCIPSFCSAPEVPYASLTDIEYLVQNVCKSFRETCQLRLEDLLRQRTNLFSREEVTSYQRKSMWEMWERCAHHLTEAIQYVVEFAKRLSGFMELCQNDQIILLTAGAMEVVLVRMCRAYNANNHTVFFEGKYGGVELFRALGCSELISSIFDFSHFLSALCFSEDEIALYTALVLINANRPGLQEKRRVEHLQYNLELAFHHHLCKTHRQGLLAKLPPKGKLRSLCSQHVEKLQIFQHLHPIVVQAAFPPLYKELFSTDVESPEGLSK
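Stable Schneider cell line, Gal4 DNA-binding domain fused to ROR gamma, UAS-luciferase. Cmpd 1 hr RT → CuSO4 700 uM final → 20 hr RT → luciferase reagent 10 min → luminescence.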
The depositor's hits bear a star; ? = inconclusive; . = no result given; [ ] = dose if it differs, or a comment. Unless noted, the call rests on the fitted dose curve; in most records, active means well fitted curve in the direction sought with a large enough effect; inconclusive means small, poorly fitted or top-dose-only effect, or another doubt; inactive means no such curve, though single readings can be large; an effect the other way counts as inactive or inconclusive.

SMILES	IL-1B inflam inh	VP16 counter	SW480 rerep	MCF10A rereplic	RORg inh
COc1ccc(N(C)S(=O)(=O)c2ccc(Cl)c(C(=O)NCCc3ccc(Cl)cc3)c2)cc1	-56*	0%	-1%	?	?
Cc1occc1C(=O)NNC(=O)c1ccc(S(=O)(=O)N(C)C)cc1	4	.	-2%	-3%	.
CCOC(=O)OCC1OC(C#Cc2ccc(F)cc2F)C=CC1OC(=O)OCC (stereo not given)	.	16%[10 µM]	.	.	5%[10 µM]
CCOc1ccc(S(=O)(=O)NCCC(=O)Nc2cccc(C(=O)OC)c2)cc1	-74*	?	-1%	-1%	24%
NC(=O)c1ccsc1NC(=O)COC(=O)Cc1c[nH]c2ccccc12	6	.	2%	3%	.
CC1(C(=O)NS(=O)(=O)c2cccc(OC(F)F)c2)CCN1C(=O)Cc1ccsc1 (stereo not given)	25	.	.	.	.
O=C(COc1ccc(Cl)c(Cl)c1)NN1C(=O)C2C(C1=O)C1C=CC2C12CC2 (stereo not given)	-1	14%	1µM*	22%	44%
O=[N+]([O-])c1cccc(-c2nc(-c3ccccn3)no2)c1	14	?	7%	3%	11µM*
CN(N=O)C(=O)N[C@H]1C(O)C(O)C(CO)O[C@@H]1O (stereo not given in full)	.	-2%	.	.	-1%
CCOC(=O)c1cc(-c2ccccc2C)n(CC2CC(c3cccc([N+](=O)[O-])c3)=NO2)n1 (stereo not given)	2	.	?	1%	.
O=C(NNC(=O)c1cccs1)Nc1cccc(Cl)c1	-13	-2%	1%	-3%	5%
CCC1C(=NO)C(CC)C(c2ccccc2)NC1c1ccccc1 (stereo not given)	-51*	?	?	?	?
COC(=O)C1C(C)OC(=O)NC1c1ccccc1 (stereo not given)	.	-8%[10 µM]	.	.	3%[10 µM]
COc1cccc(C2CCCN2Cc2nc(CCC(C)C)no2)c1 (stereo not given)	34	-16%	2%	19%	-26%
CCSc1nc(-c2ccccc2)nc2c1CCCC2	13	-15%	-7%	?	5%
CCOC(=O)C1(C)CCN1C(=O)c1ccc(OC)c(C(F)(F)F)c1 (stereo not given)	22	.	.	.	.
CCN(CC)CCCN(C(=O)c1ccc(F)cc1)c1nc(-c2ccc(OC)cc2)cs1	-93*	-3%	4%	7%	-21%
O=C(/C=C/c1ccc([N+](=O)[O-])cc1)c1cccnc1	-14	22µM*	?	?	?
CCCNC(=S)N1CCN(c2nc(-c3ccc(C)cc3)cs2)CC1	-21	?	1%	?	-32%
Cc1sc2nc(C(C)C)nc(SCC(=O)NCc3ccco3)c2c1C	-1	?	?	?	5µM*
COc1cc(C2C(C#N)=C(N)N(Nc3ccccc3)C3=C2C(=O)CC(C)(C)C3)ccc1OCc1ccccc1 (stereo not given)	?	-15%	26µM*	?	?
O=C1OC(CO)C(O)C(O)C1O (stereo not given)	.	1%	3%	6%	-1%
O=C(N/N=C/c1cc(O)ccc1[N+](=O)[O-])c1ccc2c(c1)OCCO2	41	8.9µM*	2%	6%	10µM*
C=CCn1c(O)c(N=NC(=S)Nc2cccc(C)c2)c2ccccc21	-6	0.45µM*	?	-26%	0.25µM*
COc1cc(NC(=O)CSc2nc3c(c(=O)n(C)c(=O)n3C)n2C)cc(OC)c1	5	7%	0%	-4%	-38%
COC(=O)c1cc2occc2n1Cc1ccc(Cl)cc1	-9	-12%	?	16µM*	?
C[C@H]1CN([C@@H](C)CO)S(=O)(=O)c2ccc(C3=CCCC3)cc2O[C@@H]1CN(C)C(=O)C1CCCCC1	-51*	.	.	.	.
CCCCNS(=O)(=O)c1cc(-c2nn(C)c(=O)c3ccccc23)ccc1C	-65*	-6%	?	2%	1%
COc1ccc(/C=C/C(=O)c2c(C)nc3ccccn23)cc1	-5	12%	0%	9%	-8%
